{"source": "PubChem BioAssay (EPA / NIEHS)", "note": "Results filed as inconclusive are left out. Calls of active or inactive are those of the source. How the source made its calls: active means hit-call score of the fitted dose curve at least 0.9, where 1 is the maximum; inconclusive means response in the unintended direction; inactive means score below 0.9."}
{"target": "mouse Estrogen Receptor alpha (Era), Esr1 (gene 13982) (UniProt P19785)", "sequence (P19785 whole entry, looked up)": "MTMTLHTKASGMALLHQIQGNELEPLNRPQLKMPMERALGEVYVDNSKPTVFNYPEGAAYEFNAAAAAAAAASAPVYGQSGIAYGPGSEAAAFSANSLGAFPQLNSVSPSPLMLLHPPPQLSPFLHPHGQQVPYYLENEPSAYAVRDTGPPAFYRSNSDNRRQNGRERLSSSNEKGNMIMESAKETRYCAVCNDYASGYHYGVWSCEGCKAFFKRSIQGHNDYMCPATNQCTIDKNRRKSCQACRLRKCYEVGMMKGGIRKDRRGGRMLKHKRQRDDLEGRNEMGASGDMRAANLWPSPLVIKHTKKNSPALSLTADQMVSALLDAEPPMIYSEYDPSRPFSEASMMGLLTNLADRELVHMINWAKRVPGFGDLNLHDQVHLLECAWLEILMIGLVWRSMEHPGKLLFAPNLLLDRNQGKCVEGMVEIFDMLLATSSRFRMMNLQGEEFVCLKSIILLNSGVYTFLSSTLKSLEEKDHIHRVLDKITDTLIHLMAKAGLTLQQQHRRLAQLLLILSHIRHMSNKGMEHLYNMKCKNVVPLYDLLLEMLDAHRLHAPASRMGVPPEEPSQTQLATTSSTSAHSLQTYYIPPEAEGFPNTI", "assay": "NVS_NR_mERa: NovaScreen (NVS) Nuclear Receptor Binding Assay for mouse Estrogen Receptor alpha (Era) (AID 2283378);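 further: hit means loss of bound radioligand signal relative to DMSO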", "outline": "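Filter scintillation counts of bound radioligand, measured 18 h post-dose, gave the readout; decreased signal relative to DMSO controls indicated displacement from mouse Era. Primary screen ran in duplicate at 25 uM; active chemicals were retested across concentrations.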"}
{"smiles": "CSc1ccc(C(=O)C(C)(C)N2CCOCC2)cc1", "outcome": "inactive"}
{"smiles": "COP(=O)(OC)Oc1ccc([N+](=O)[O-])cc1", "outcome": "inactive"}
{"smiles": "COC(=O)C(C)N(C(=O)Cc1ccccc1)c1c(C)cccc1C", "note": "(stereo unspecified)", "outcome": "inactive"}
{"smiles": "CC(C)OC(=O)C(O)(c1ccc(Cl)cc1)c1ccc(Cl)cc1", "outcome": "inactive"}
{"smiles": "OC(c1ccc(F)cc1)(c1cncnc1)c1ccccc1Cl", "note": "(stereo unspecified)", "outcome": "inactive"}
{"test_system": "not listed separately", "assay": "TOX21_p53_BLA_p2_viability: Viability Assessment in the Tox21 HCT-116 p53 Agonism Beta-lactamase Assay, Phase 2 (AID 2283591);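 further: compound exposure lasted 16 h at 37 °C; actives lower the ATP signal meaning cytotoxicity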", "outline": "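HCT-116 p53-bla cells (4000/well) rested 5 h at 37C, then received compounds in DMSO (217-fold dilution) for 16 h at 37C, 5% CO2. After the CCF4 read, CellTiter-Glo was added; ATP luminescence was read after 30 min at room temperature.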"}
{"smiles": "CSc1ccc(C(=O)C(C)(C)N2CCOCC2)cc1", "outcome": "inactive"}
{"smiles": "CCN(CC)c1c([N+](=O)[O-])cc(C(F)(F)F)c(N)c1[N+](=O)[O-]", "outcome": "inactive"}
{"smiles": "CC(Oc1ccc(Oc2ncc(C(F)(F)F)cc2Cl)cc1)C(=O)O", "note": "(stereo unspecified)", "outcome": "inactive"}
{"smiles": "COC(=O)C(C)N(C(=O)Cc1ccccc1)c1c(C)cccc1C", "note": "(stereo unspecified)", "outcome": "inactive"}
{"smiles": "CC(C)OC(=O)C(O)(c1ccc(Cl)cc1)c1ccc(Cl)cc1", "AC50": "70.6 µM (active)"}
{"smiles": "CC(=O)[O][Pb]([c]1ccccc1)([c]1ccccc1)[c]1ccccc1", "AC50": "0.458 µM (active)"}
{"smiles": "N#Cc1sc2c(=O)c3ccccc3c(=O)c=2sc1C#N", "AC50": "14.9 µM (active)"}
{"smiles": "IC(I)=C(I)I", "outcome": "inactive"}
{"smiles": "[Hg+2].[I-].[I-]", "AC50": "35.4 µM (active)"}
{"target": "Cellular tumor antigen p53 (Homo sapiens) (UniProt P04637)", "sequence (P04637 whole entry, looked up)": "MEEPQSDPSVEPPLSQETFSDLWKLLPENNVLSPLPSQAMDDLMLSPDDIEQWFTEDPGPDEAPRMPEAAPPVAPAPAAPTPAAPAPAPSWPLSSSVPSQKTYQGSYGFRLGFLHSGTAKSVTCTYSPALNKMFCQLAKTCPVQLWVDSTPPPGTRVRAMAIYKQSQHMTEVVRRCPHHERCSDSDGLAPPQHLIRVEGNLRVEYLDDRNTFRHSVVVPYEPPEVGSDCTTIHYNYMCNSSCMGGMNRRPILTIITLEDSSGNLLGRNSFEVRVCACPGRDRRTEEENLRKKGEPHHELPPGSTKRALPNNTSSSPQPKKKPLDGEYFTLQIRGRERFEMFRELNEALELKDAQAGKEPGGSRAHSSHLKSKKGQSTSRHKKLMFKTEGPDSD", "assay": "TOX21_p53_BLA_p2_ratio: Tox21 HCT-116 p53 Agonism Beta-lactamase Assay, Ratio, Phase 2 (AID 2283592)", "outline": "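In this cell-based reporter format, HCT116 cells were dosed with chemicals delivered from DMSO by 217-fold dilution and incubated 16 h at 37C. Emission at 460 and 530 nm after 2 h CCF4-AM loading provided the ratio, fitted upward versus DMSO.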"}
{"smiles": "CSc1ccc(C(=O)C(C)(C)N2CCOCC2)cc1", "outcome": "inactive"}
{"smiles": "CCN(CC)c1c([N+](=O)[O-])cc(C(F)(F)F)c(N)c1[N+](=O)[O-]", "outcome": "inactive"}
{"smiles": "CC(Oc1ccc(Oc2ncc(C(F)(F)F)cc2Cl)cc1)C(=O)O", "note": "(stereo unspecified)", "outcome": "inactive"}
{"smiles": "CC(C)OC(=O)C(O)(c1ccc(Cl)cc1)c1ccc(Cl)cc1", "outcome": "inactive"}
{"smiles": "CC(=O)[O][Pb]([c]1ccccc1)([c]1ccccc1)[c]1ccccc1", "AC50": "23.3 µM (active)"}
{"smiles": "OC(c1ccc(F)cc1)(c1cncnc1)c1ccccc1Cl", "note": "(stereo unspecified)", "outcome": "inactive"}
{"smiles": "N#Cc1sc2c(=O)c3ccccc3c(=O)c=2sc1C#N", "AC50": "0.333 µM (active)"}
{"smiles": "IC(I)=C(I)I", "AC50": "13.2 µM (active)"}
{"smiles": "[Hg+2].[I-].[I-]", "AC50": "54.2 µM (active)"}
{"test_system": "not listed separately", "assay": "TOX21_p53_BLA_p3_viability: Viability Assessment in the Tox21 HCT-116 p53 Agonism Beta-lactamase Assay, Phase 3 (AID 2283593);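 further: cells exposed to compound for 16 h before reading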", "outline": "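HCT-116 cells (4000/well) rested 5 h at 37C, then got DMSO compounds by pin tool (217-fold dilution) for 16 h at 37C, 5% CO2. After the bla read, CellTiter-Glo was added and luminescence read at 30 min, room temperature.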"}
{"smiles": "CSc1ccc(C(=O)C(C)(C)N2CCOCC2)cc1", "outcome": "inactive"}
{"smiles": "COP(=O)(OC)Oc1ccc([N+](=O)[O-])cc1", "outcome": "inactive"}
{"smiles": "CC(Oc1ccc(Oc2ncc(C(F)(F)F)cc2Cl)cc1)C(=O)O", "note": "(stereo unspecified)", "outcome": "inactive"}
{"smiles": "CC(=O)[O][Pb]([c]1ccccc1)([c]1ccccc1)[c]1ccccc1", "AC50": "4.03 µM (active)"}
{"smiles": "OC(c1ccc(F)cc1)(c1cncnc1)c1ccccc1Cl", "note": "(stereo unspecified)", "outcome": "inactive"}
{"smiles": "N#Cc1sc2c(=O)c3ccccc3c(=O)c=2sc1C#N", "AC50": "25.2 µM (active)"}
{"smiles": "IC(I)=C(I)I", "outcome": "inactive"}
{"smiles": "[Hg+2].[I-].[I-]", "AC50": "70.1 µM (active)"}
